Molecules are shown by their SMILES. Inconclusive results are not listed. Activity calls are given as the source filed them. Calls follow the shape of the dose curve; as a rule, active = well fitted activation curve with a large enough effect in the signal ratio in the repeat runs (not every such curve was filed as active); inconclusive = weak or mixed curves, or effect the other way; inactive = flat fitted curve, though single readings scatter; the % refers to the signal ratio.

The assay can be described thus: qHTS assay to identify small molecule agonists of the endoplasmic reticulum stress response signaling pathway (AID 1159516). The settings on record: ESRE-bla HeLa, ER stress beta-lactamase reporter, 5 h; series mostly up to 61 µM. An excerpt: National Center for Advancing Translational Sciences [NCATS]
NIH Chemical Genomics Center [NCGC]
U.S. Environmental Protection Agency [EPA]
National Institutes of Environmental Health Sciences [NIEHS]
National Toxicology Program [NTP]
U.S. Food and Drug Administration [FDA]
Endoplasmic Reticulum (ER) plays an important role in cellular signaling, protein folding/maturation, stress response, lipid biosynthesis, calcium storage and release etc. Under stress conditions, proteins in ER misfold or unfold, and leading to the expression of ER stress responsive genes. ER stress has been associated with a variety of pathophysiological conditions such as cancer, inflammation, neurodegenerative diseases, diabetes, ischemic heart disease etc. To identify the compounds that induce ER stress response, an ER stress reporter cell line, CellSensor ESRE-bla HeLa (Life Technologies, Carlsbad, CA) containing a beta-lactamase reporter gene under control of the Endoplasmic reticulum Stress Response Element (ESRE) was used to screen Tox21 10K compound library.
Tox21 Assay Protocol Summary:
ESRE-bla HeLa cells were dispensed at 1,500 cells/6 uL of assay medium per well into black wall/clear-bottom 1536-well plates using a Multidrop Combi (ThermoFisher Scientific, Waltham, MA) dispenser. After the assay plates were incubated at 37 C and 5% CO2 for an overnight, 23 nL of compounds dissolved in DMSO, positive controls or DMSO only was transferred to the assay plate by a Pintool station (Kalypsys, San Diego, CA). The assay plates were incubated at 37 C and 5% CO2 for 5 hr. One uL of LiveBLAzer B/G FRET substrate (Life Technologies) was added using a Flying Reagent Dispenser (Aurora Discovery, San Diego, CA) and the plates were incubated at room temperature for 2 hr. Fluorescence intensity (405 nm excitation, 460 nm and 530 nm emissions) was measured using an Envision plate reader (PerkinElmer, Shelton, CT).
With `CC(C)(C)C(=O)CCl`, the outcome was inactive.

With `O=C(O)Cc1ccccc1`, the outcome was inactive. With `CC(=O)/C=C/c1ccccc1`, the call was inactive. Under `CC(C)CCCCCCOC(=O)c1ccccc1C(=O)OCCCCCCC(C)C` stands “inactive”. Under `C=CCN=C=S` stands “inactive”.

With `C/C=C/c1ccc2c(c1)OCO2`, the call was inactive. Under `FC(F)(F)c1ccc(Cl)cc1` stands “inactive”.

For the molecule `C=CC#N`, the outcome was inactive. For `C[C@H]1C(=O)O[C@@H]2CCN3CC=C(COC(=O)[C@](C)(O)[C@]1(C)O)[C@H]23` the value was “inactive”; for `Cl[C@H]1OCCO[C@@H]1Cl`, “inactive”; for `N#Cc1cccc(C#N)c1`, “inactive”. For `O=C(O)C1C(C(=O)O)C2(Cl)C(Cl)=C(Cl)C1(Cl)C2(Cl)Cl` (stereo not given) the value was “inactive”. For `COC(=O)Nc1cccc(OC(=O)Nc2cccc(C)c2)c1` the value was “inactive”; for `O=P1(NCCCl)OCCCN1CCCl` (stereo not given), “inactive”. Consider `Nc1cc(Cl)cc(Cl)c1`, for which the result was inactive. Under `Cc1cccc(N)c1C` stands “inactive”; under `O=S(=O)(O)OOS(=O)(=O)O`, “inactive”; under `CSc1nnc(C(C)(C)C)c(=O)n1N`, “inactive”. For `Cc1cccc(C)c1NC(=O)CN1CCCC1=O` the value was “inactive”. Regarding `Cc1cccc(N)c1`, the outcome was inactive. Turning to `CCSC(=O)N1CCCCCC1`, the molecule was called inactive. Under `ClC(Cl)c1ccccc1` stands “inactive”; under `OC[C@@H](O)[C@H]1O[C@@H]2O[C@H](C(Cl)(Cl)Cl)O[C@@H]2[C@H]1O`, “inactive”. For `Cc1ccccc1N` the value was “inactive”; for `C[C@]12CC[C@H](O)CC1=CC[C@@H]1[C@@H]2CC[C@]2(C)C(=O)CC[C@@H]12`, “inactive”; for `N#CN=C(N)N`, “inactive”. In the case of `COS(=O)(=O)OC`, the molecule was called inactive. For `CCOc1ccc(N)cc1` the value was “inactive”; for `Nc1nc(N)nc(NC2CC2)n1`, “inactive”; for `OCc1ccco1`, “inactive”. Under `Cl/C=C/Cl` stands “inactive”; under `COP(=S)(OC)SCN1C(=O)c2ccccc2C1=O`, “inactive”. For `COC(C)(C)CCCC(C)C/C=C/C(C)=C/C(=O)OC(C)C` (stereo not given) the value was “inactive”; for `Sc1ccccc1`, “inactive”. Take `CC12CC1(C)C(=O)N(c1cc(Cl)cc(Cl)c1)C2=O` (stereo not given): the molecule was classed as inactive. `COP(=S)(OC)Oc1ccc(SC)c(C)c1`: the call was inactive. For `O=C(O)CCCc1ccc(N(CCCl)CCCl)cc1` the value was “inactive”; for `CN(C)C(=O)C(c1ccccc1)c1ccccc1`, “inactive”; for `Cc1cc(O)ccc1Cl`, “inactive”. For `CC(=O)C1CCOC1=O` (stereo not given) the value was “inactive”.
